Among all 350,000 compounds or so, about 7,000 (2%) were called active. Rule as the data show it: active = activation above about 40%; inconclusive = no clear call, values can overlap the other calls; inactive = below that. This excerpt belongs to a sample that is enriched for actives.

This is an account of results in PubChem BioAssay AID602393 (Broad Institute, 2012).

The nature of this test: raisers of Bmi1 knock-in reporter signal – mouse ES cells, Bmi1 luciferase knock-in, single point, esBAF inhibitor project, primary screen (AID 602393).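 Also: 0% = median of the plate's neutral control wells and 100% = double that signal; a rise in the Bmi1 reporter signal indicates esBAF inhibition.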 As to conditions: 24 h, at 12.5 µM, stronger effect = higher value, 100% = twice the neutral-well signal.
Consider `COc1ccc(-c2csc(Nc3cccc(C)n3)n2)cc1OC`, for which the reporter increase is 86.6% (active).
With `C[C@@H]1CN([C@@H](C)CO)C(=O)c2cc(NS(=O)(=O)c3ccccc3)ccc2O[C@@H](C)CCCCO[C@@H]1CN(C)S(=O)(=O)c1cccs1`, the reporter increase was 6.97% (inactive).
The value for `CCCCCOc1ccc(/C=C/C(=O)NCCc2nc3ccccc3[nH]2)cc1OC` was 1.93% (inactive).
The value for `O=C(c1cccc(N2CCCC2=O)c1)N1CCOCC1` was -0.631% (inactive); that for `C[C@H]1CCCCO[C@H](CN(C)C(=O)Nc2ccccc2)[C@@H](C)CN([C@@H](C)CO)C(=O)c2cc(NC(=O)CCC(F)(F)F)ccc2O1` was -7.05% (inactive).
The value for `COc1ccccc1S(=O)(=O)N1CC[C@H]2[C@@H](CO)N(C)c3ccc(C#Cc4ccccc4)cc3[C@H]21` was -3.04% (inactive); that for `Cc1cccc(C(=O)Nc2ccc(Oc3cnccn3)cc2)c1` was 45% (active); that for `O=C(NNC(=O)c1ccc2ccccc2c1)c1ccc(Cl)cc1` was -2.35% (inactive).
Turning to `COc1ccccc1NC(=O)N(C)C[C@@H]1Oc2ncc(Br)cc2C(=O)N([C@@H](C)CO)C[C@@H]1C`, the reporter increase was -5.49% (inactive).
The value for `COC(=O)Cc1c(C)c2ccc(OCC(=O)NCc3ccc4c(c3)OCO4)cc2oc1=O` was 4.08% (inactive); that for `Cc1ccc(-c2nc3ccc(Br)cn3c2Cc2ccccc2C(F)(F)F)cc1` was 58.8% (active).
Consider `O=C(Nc1ccc(Cl)cc1)c1csc([C@H]2C[C@H](O)[C@@H](CO)O2)n1`, for which the reporter increase is 67.4% (active).
As for `C[n+]1cc(-c2ccccc2)oc1-c1ccccc1`, the reporter increase was 51.8% (active).
Under `Cc1cccc(S(=O)(=O)N2C[C@H]3[C@@H](c4ccccc42)[C@H](CO)N3Cc2ccc3c(c2)OCO3)c1` stands -3.41% (inactive); under `COc1ccc(CNC(=O)C[C@H]2C[C@H]3c4cc(NS(C)(=O)=O)ccc4O[C@H]3[C@@H](CO)O2)cc1`, -3.21% (inactive); under `COc1ccc(CNC(=O)COc2ccccc2C(=O)c2cnn(-c3ccccc3)c2)cc1OC`, 75.1% (active).
Consider `C[C@@H]1CN([C@H](C)CO)S(=O)(=O)c2ccc(C3=CCCC3)cc2O[C@H]1CN(C)C(=O)CC1CC1`, for which the reporter increase was -4.31% (inactive).
Under `Cc1ccc(C(=O)COC(=O)c2cccc(N3C(=O)c4c(C)nc5ccccc5c4C3=O)c2)cc1C` stands 21.8% (active).
Under `C[C@H](CO)N1C[C@H](C)[C@@H](CN(C)Cc2ccccc2C(F)(F)F)OCc2cn(nn2)CCCC1=O` stands -1.8% (inactive); under `COc1ccc(NC(=O)N(C)C[C@@H]2Oc3ncc(-c4ccc(C#N)cc4)cc3C(=O)N([C@@H](C)CO)C[C@H]2C)cc1`, -0.692% (inactive).
The value for `Cc1csc(NC(=O)C2CCN(S(=O)(=O)c3ccccc3)CC2)n1` was -5.46% (inactive); that for `COc1cccc(CNC(=O)[C@@H]2[C@@H](CO)[C@@H]3Cn4c(ccc(-c5cccnc5)c4=O)[C@@H]3N2C)c1` was 0.488% (inactive); that for `COc1cccc(C(=O)NNC(=O)/C=C/c2ccccc2)c1` was -6.98% (inactive).
For the compound `C[C@@H]1CN([C@@H](C)CO)C(=O)CCCn2cc(nn2)CO[C@@H]1CN(C)C(=O)c1ccncc1`, the reporter increase was -3.8% (inactive).
With `CC(Cc1cccs1)NC(=O)NC1CCCCC1` (stereo unspecified), the reporter increase was 17.1% (inactive).
Under `COc1cccc(OC)c1C(=O)Nc1nnc(C(C)C)s1` stands 4.44% (inactive).
As for `COc1ccccc1/C=N/Nc1nc(C)c(C(C)=O)s1`, the reporter increase was 43.3% (active).
Under `Cc1ccccc1OCC(=O)Nc1nnc(S(=O)(=O)N2CCCC2)s1` stands 1.57% (inactive).
Under `Cc1ccc(C(=O)NC(=S)Nc2ccc(N3CCOCC3)cc2)cc1` stands 5.69% (inactive); under `COc1ccccc1N1CCN(/N=C\C(Br)=C\c2ccccc2)CC1`, 24.6% (inactive); under `COc1ccccc1CNC(=O)C[C@@H]1C[C@H]2c3cc(NC(=O)CN(C)C)ccc3O[C@H]2[C@@H](CO)O1`, 0.071% (inactive).
The value for `CCOC(=O)c1cc(-c2sc(NC(=O)c3ccccc3)nc2C)n(CCO)n1` was 12.3% (inactive).
On to `O=C(C[C@H]1C=C[C@H](NC(=O)Cc2ccccn2)[C@@H](CO)O1)NCCc1ccccc1`, for which the reporter increase is -5.91% (inactive).
The value for `CC(=O)Nc1cccc(NC(=O)c2ccc3c(c2)CCN3S(C)(=O)=O)c1` was 2.43% (inactive); that for `Cc1cc(CN(C)C(=O)c2cc(COc3ccc(C)c(C)c3)on2)n[nH]1` was 13.8% (inactive).
Under `CN(C)C(=O)CCc1ccc2c3c([nH]c2c1)[C@]1(CCc2ccccc2)[C@@H](C(=O)N2CCCCC2)C[C@H](CC(=O)NCCC2=CCCCC2)C(=O)N1CC3` stands 67.9% (active); under `COc1ccc(NC(=O)Nc2ccc3c(c2)CC(=O)N([C@@H](C)CO)C[C@@H](C)[C@H](CN(C)C(=O)NC2CCCCC2)O3)cc1`, 3.44% (inactive); under `O=C(Nc1ccccc1N1CCOCC1)c1csc2c1CCCC2`, 2.6% (inactive).
The value for `Cc1cccc(NC(=O)c2ccc3ccccc3n2)n1` was 25.2% (inactive).
Consider `COc1cccc(NC(=O)CSc2nnc(Cc3ccc(OC)c(OC)c3)o2)c1`, for which the reporter increase was -6.14% (inactive).
The value for `C/C=C/c1ccc([C@@H]2[C@@H](CN(C)C(C)=O)N(C(=O)C3CC3)[C@H]2CO)cc1` was -1.72% (inactive).
As to `CCOC(=O)c1c(C)oc(C)c(C(=O)OCC)c1=O`, the reporter increase was -9.85% (inactive).
With `COc1cccc(C(=O)Nc2ccc3c(c2)C(=O)N(C)C[C@@H](OC)[C@@H](C)CN(C)[C@@H](C)CO3)c1`, the reporter increase is 1.2% (inactive).
The value for `Cc1ccc(OCc2cc(C(=O)N(C)CCn3ccnc3C)no2)cc1C` was 11.8% (inactive); that for `O=C(Nc1cccc(F)c1)NC1CCCCCCC1` was 59.1% (active).
For `CN(C)CC(=O)N[C@@H]1CC[C@H](CC(=O)NCc2ccc(Cl)cc2)O[C@H]1CO`, the reporter increase is 2.07% (inactive).
The value for `Cc1nn(-c2ccccc2)c2c1C(c1cccc([N+](=O)[O-])c1)N(c1ccccc1)C(=O)N2` (stereo unspecified) was 10.1% (inactive); that for `CC(C)NC(=O)N[C@@H]1CC[C@H](CCn2cc(-c3ccccc3)nn2)O[C@H]1CO` was 1.66% (inactive).
Under `CCOc1ccc(NC(=O)C/C(C)=N/NC(=O)Cc2cccs2)cc1` stands -1.12% (inactive); under `CCOc1cccc2cc(C(=O)OCC(=O)Nc3c(C)cccc3CC)c(=O)oc12`, 50.3% (active).
Regarding `Cn1c(NN)nc2sc3c(c2c1=O)CCC3`, the reporter increase was -3.52% (inactive).
